Common to all, as to conditions: mRNA level, 48 h; actives raise or lower the signal
Read-out in test [1]: succinate dehydrogenase complex iron sulfur subunit B (SDHB), SDHB (gene 6390)
The experiment in a line: LTEA_HepaRG_SDHB: Life Technologies and Expression Analysis (LTEA) Assay for succinate dehydrogenase complex iron sulfur subunit B (SDHB) using HepaRG (AID 2283528). An outline of the steps: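 HepaRG, 48 h exposure, 8-pt half-log series from 100 uM in 0.5% DMSO, duplicates. Readout: SDHB mRNA by Fluidigm qRT-PCR vs housekeeping genes; bidirectional fit relative to DMSO.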

Read-out in test [2]: Signal transducer and activator of transcription 3 (Homo sapiens) (UniProt P40763)
As to the kind of experiment: LTEA_HepaRG_STAT3: Life Technologies and Expression Analysis (LTEA) Assay for Signal transducer and activator of transcription (STAT3) using HepaRG (AID 2283529). An outline of the steps:
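Read-out is STAT3 mRNA level by qRT-PCR, normalized to three housekeeping genes, in human HepaRG liver cells treated for 48 h. Concentrations ran from 100 uM downward in half-log steps; curves were fitted for gain or loss relative to 0.5% DMSO.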

Read-out in test [3]: solute carrier (SLCO1B1), SLCO1B1 (gene 10599)
As to the kind of experiment: LTEA_HepaRG_SLCO1B1: Life Technologies and Expression Analysis (LTEA) Assay for solute carrier (SLCO1B1) using HepaRG (AID 2283530). The essentials:
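Differentiated human HepaRG cells, plated 48 h, switched to serum-free induction medium and exposed in duplicate for 48 h to 8 half-log concentrations (top 100 uM) in 0.5% DMSO. SLCO1B1 mRNA by TaqMan qRT-PCR, normalized to ACTB/GAPDH/POLR2A.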

Read-out in test [4]: sulfotransferase 2A1 (SULT2A1), SULT2A1 (gene 6822)
The experiment in a line: LTEA_HepaRG_SULT2A1: Life Technologies and Expression Analysis (LTEA) Assay for sulfotransferase 2A1 (SULT2A1) using HepaRG (AID 2283531). An outline of the steps: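 Differentiated human HepaRG cells in serum-free induction medium were exposed for 48 h to eight half-log concentrations (top 100 uM, 0.5% DMSO). SULT2A1 mRNA was measured by qRT-PCR, normalized to ACTB, GAPDH and POLR2A, and fitted bidirectionally against DMSO.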

Read-out in test [5]: Transforming Growth Factor (TGFA), TGFA (gene 7039)
As to the kind of experiment: LTEA_HepaRG_TGFA: Life Technologies and Expression Analysis (LTEA) Assay for Transforming Growth Factor (TGFA) using HepaRG (AID 2283532). The essentials:
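HepaRG (human liver line), 48 h exposure, 8 conc. half-log down from 100 uM, 0.5% DMSO vehicle, duplicates; serum-free induction medium. TGFA mRNA by TaqMan qRT-PCR, ACTB/GAPDH/POLR2A normalization; gain/loss fit vs DMSO.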

Read-out in test [6]: Transforming Growth Factor (TGFB1), TGFB1 (gene 7040)
As to the kind of experiment: LTEA_HepaRG_TGFB1: Life Technologies and Expression Analysis (LTEA) Assay for Transforming Growth Factor (TGFB1) Transporter using HepaRG (AID 2283533). An outline of the steps:
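Differentiated human HepaRG cells in serum-free induction medium were exposed in duplicate for 48 h to eight concentrations (top 100 uM, half-log steps, 0.5% DMSO). TGFB1 mRNA was quantified by qRT-PCR, normalized to ACTB, GAPDH, POLR2A, and fitted bidirectionally against DMSO.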

Read-out in test [7]: TIMP1, TIMP1 (gene 7076)
As to the kind of experiment: LTEA_HepaRG_TIMP1: Life Technologies and Expression Analysis (LTEA) Assay for TIMP1 using HepaRG (AID 2283534).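 On outcome: TaqMan qRT-PCR signal normalized to ACTB GAPDH and POLR2A housekeeping genes.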 The essentials: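 Differentiated human HepaRG cells in serum-free induction medium were exposed 48 h to chemicals (8 half-log concentrations, top 100 uM, 0.5% DMSO). TIMP1 mRNA was quantified by TaqMan qRT-PCR, normalized to ACTB/GAPDH/POLR2A; bidirectional fit versus DMSO.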

Read-out in test [8]: Tumor necrosis factor receptor 1 (TNFRSF1A), TNFRSF1A (gene 7132)
The experiment in a line: LTEA_HepaRG_TNFRSF1A: Life Technologies and Expression Analysis (LTEA) Assay for Tumor necrosis factor receptor 1 (TNFRSF1A) using HepaRG (AID 2283535). An outline of the steps:
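Differentiated human HepaRG cells were exposed in duplicate for 48 h in serum-free induction medium to eight concentrations (top 100 uM, half-log steps, 0.5% DMSO). TNFRSF1A mRNA was quantified by qRT-PCR, normalized to ACTB, GAPDH and POLR2A, then fitted bidirectionally against DMSO.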

Read-out in test [9]: Thyroid Hormone Responsive (THRSP), THRSP (gene 7069)
As to the kind of experiment: LTEA_HepaRG_THRSP: Life Technologies and Expression Analysis (LTEA) Assay for Thyroid Hormone Responsive (THRSP) using HepaRG (AID 2283536). An outline of the steps:
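mRNA induction or loss relative to 0.5% DMSO vehicle was fitted bidirectionally across an eight-point curve whose highest exposure was 100 uM. Human HepaRG liver cells received chemicals in duplicate over 48 h before RNA extraction.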

Read-out in test [10]: Cellular tumor antigen p53 (Homo sapiens) (UniProt P04637)
The experiment in a line: LTEA_HepaRG_TP53: Life Technologies and Expression Analysis (LTEA) Assay for Tumor Protein P53 (TP53) using HepaRG (AID 2283537). The essentials: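 HepaRG, 48 h exposure, top 100 uM, half-log 8-point, 0.5% DMSO vehicle, duplicates. Read: TP53 mRNA by TaqMan qRT-PCR, normalised to ACTB/GAPDH/POLR2A; bidirectional fit vs DMSO.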

Structures are written as SMILES. The source made the active and inactive calls. How the source made its calls: active means hit-call score of the fitted dose curve at least 0.9, where 1 is the maximum; inactive means score below 0.9.

Cellular tumor antigen p53 (Homo sapiens), sequence (P04637 whole entry, looked up): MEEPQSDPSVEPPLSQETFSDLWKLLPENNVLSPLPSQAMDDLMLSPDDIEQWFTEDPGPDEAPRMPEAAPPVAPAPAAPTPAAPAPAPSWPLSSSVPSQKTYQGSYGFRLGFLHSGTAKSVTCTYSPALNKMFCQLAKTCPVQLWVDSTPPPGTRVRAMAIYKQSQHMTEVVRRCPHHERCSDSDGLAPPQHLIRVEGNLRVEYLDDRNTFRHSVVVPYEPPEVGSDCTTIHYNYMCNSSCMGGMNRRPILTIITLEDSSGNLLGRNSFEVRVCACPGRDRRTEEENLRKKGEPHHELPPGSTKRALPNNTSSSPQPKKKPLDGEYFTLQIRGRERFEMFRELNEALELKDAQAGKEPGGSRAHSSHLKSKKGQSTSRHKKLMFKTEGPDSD
Signal transducer and activator of transcription 3 (Homo sapiens), sequence (P40763 whole entry, looked up): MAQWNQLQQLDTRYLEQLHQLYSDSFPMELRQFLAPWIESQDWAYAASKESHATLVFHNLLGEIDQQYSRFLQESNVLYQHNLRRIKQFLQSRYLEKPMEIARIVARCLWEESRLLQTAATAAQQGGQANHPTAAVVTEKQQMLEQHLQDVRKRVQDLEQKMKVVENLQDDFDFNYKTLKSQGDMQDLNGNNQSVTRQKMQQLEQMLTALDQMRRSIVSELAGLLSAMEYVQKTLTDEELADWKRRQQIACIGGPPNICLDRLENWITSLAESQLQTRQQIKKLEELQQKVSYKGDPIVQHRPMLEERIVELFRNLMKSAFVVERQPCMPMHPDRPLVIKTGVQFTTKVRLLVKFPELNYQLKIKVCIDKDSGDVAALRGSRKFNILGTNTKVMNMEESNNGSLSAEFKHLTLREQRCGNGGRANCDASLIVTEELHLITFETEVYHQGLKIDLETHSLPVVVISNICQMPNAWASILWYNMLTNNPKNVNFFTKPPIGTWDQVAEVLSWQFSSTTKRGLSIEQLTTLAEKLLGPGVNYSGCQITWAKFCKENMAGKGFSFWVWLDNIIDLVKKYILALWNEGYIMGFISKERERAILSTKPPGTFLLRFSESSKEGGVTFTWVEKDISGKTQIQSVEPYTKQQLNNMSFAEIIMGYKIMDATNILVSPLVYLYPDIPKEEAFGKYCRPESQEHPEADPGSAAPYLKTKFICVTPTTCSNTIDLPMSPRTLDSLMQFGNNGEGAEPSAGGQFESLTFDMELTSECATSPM

Turning to `Cc1ccn2nc(S(=O)(=O)Nc3c(F)cccc3F)nc2n1`, the call in test [1], in test [2], in test [3], in [4], in test [5] and in test [6] was inactive. Besides, the molecule was classed as inactive in [7], in [8] and in test [9].
As for `Cc1nn(-c2cc(NS(C)(=O)=O)c(Cl)cc2Cl)c(=O)n1C(F)F`, the molecule was classed as inactive in test [1], in [2], in [3], in test [4], in [5] and in test [6]. The call in [7], in [8], in test [9] and in test [10] was inactive.
By AC50 is commonly meant the concentration giving half of the maximal activity seen. With `CC[C@H](C)[C@H]1O[C@]2(C=C[C@@H]1C)C[C@@H]1C[C@@H](C/C=C(\C)[C@@H](O[C@H]3C[C@H](OC)[C@@H](O[C@H]4C[C@H](OC)[C@@H](NC)[C@H](C)O4)[C@H](C)O3)[C@@H](C)/C=C/C=C3\CO[C@@H]4[C@H](O)C(C)=C[C@@H](C(=O)O1)[C@]34O)O2`, the outcome in test [1], in test [5], in test [6], in [7] and in [9] was inactive. Also, the AC50 in [2] was 11.9 µM (active); in [3] it was 19.9 µM (active); in test [4] it was 26.3 µM (active); in test [8], 12 µM (active); in test [10], 86.7 µM (active).
On to `CCCOc1nn(C(=O)NS(=O)(=O)c2ccccc2C(=O)OC)c(=O)n1C`, for which the result in test [1], in [2], in test [3], in test [4], in test [5] and in test [6] was inactive. Moreover, the molecule was classed as inactive in [7], in test [8], in [9] and in [10].
On to `CCC(CC)Nc1c([N+](=O)[O-])cc(C)c(C)c1[N+](=O)[O-]`, for which the call in test [1], in test [2], in [4], in [5], in test [6] and in [7] was inactive. The molecule was classed as inactive in test [8] and in [10]. Besides, the AC50 in [3] is 50 µM (active); in test [9] it was 36.7 µM (active).
`COP(=O)(OC)SCn1c(=O)oc2cc(Cl)cnc21`: the result in test [1], in [2], in test [3], in test [4], in test [5] and in test [6] was inactive. For the same molecule, the molecule was classed as inactive in test [7] and in [10]. Also, the AC50 in [8] was 0.262 µM (active); in test [9], 73.4 µM (active).
Regarding `CCCSP(=O)(OCC)SCCC`, the result in test [1], in test [2], in [3], in test [4], in test [5] and in test [6] was inactive. In addition, the call in test [7], in test [8] and in test [9] was inactive.
Turning to `Cc1cc(C2CC2)nc(Nc2ccccc2)n1`, the molecule was called inactive in test [1], in test [2], in [3], in test [4], in test [5] and in test [6]. The molecule was called inactive in test [7], in test [8] and in test [10]. Further, in test [9], the AC50 is 50 µM (active).
With `CCCCSP(=O)(SCCCC)SCCCC`, the outcome in test [1], in test [2], in test [3], in test [4], in test [5] and in test [6] was inactive. Also, the call in test [7], in test [8], in test [9] and in test [10] was inactive.
In the case of `CNC(=O)Oc1cccc2c1OC(C)(C)O2`, the molecule was classed as inactive in test [1], in test [2], in test [3], in [4], in test [5] and in [6]. In addition, the call in test [7], in test [8], in test [9] and in test [10] was inactive.
For the molecule `Nc1c(Cl)cc([N+](=O)[O-])cc1Cl`, the AC50 is 50 µM (active) in test [1]; 25 µM (active) in [2]; 50 µM (active) in [3]; 50 µM (active) in [4]; 74 µM (active) in [7]; 74.1 µM (active) in test [8]. Moreover, in [9], the AC50 was 42.3 µM (active). The outcome in test [5] and in test [6] was inactive.
On to `CNC(=O)ON=C(SC)C(=O)N(C)C`, for which the molecule was classed as inactive in test [1], in [2], in test [3], in test [4], in test [5] and in test [6]. For the same molecule, the call in test [7], in test [8], in test [9] and in [10] was inactive.
On to `CCCOCC(=Nc1ccc(Cl)cc1C(F)(F)F)n1ccnc1`, for which, in test [1], the molecule was classed as inactive. In addition, the AC50 in test [2] is 50 µM (active); in [3], 15.8 µM (active); in test [4], 66.6 µM (active); in test [5], 92.4 µM (active); in test [6], 50 µM (active); in test [7], 88.9 µM (active). In addition, the figures for the AC50 in [8], in [9] and in test [10] were 93.7 µM (active), 19.1 µM (active) and 86.9 µM (active), respectively.
On to `C[Si](Cn1cncn1)(c1ccc(F)cc1)c1ccc(F)cc1`, for which the outcome in [1], in [2], in test [7] and in test [10] was inactive. The AC50 in test [3] is 74.4 µM (active); in [4], 73.5 µM (active); in test [5] it was 65.1 µM (active); in [6], 34.1 µM (active); in test [8], 50 µM (active); in test [9] it was 5.9 µM (active).
On to `CCc1cnc(C2=NC(C)(C(C)C)C(=O)N2)c(C(=O)O)c1` (stereo unspecified), for which the molecule was classed as inactive in [1], in test [2], in [3], in test [4], in test [5] and in [6]. Further, the molecule was classed as inactive in test [7], in test [8] and in test [9].
In the case of `CCOP(=S)(OCC)Oc1cc(C)nc(C(C)C)n1`, the call in [1], in test [2], in test [3], in test [4], in test [5] and in test [6] was inactive. Besides, the molecule was called inactive in test [7], in [8] and in test [10]. In addition, the AC50 in [9] was 73.3 µM (active).
For the molecule `CCc1cccc(C)c1N(C(=O)CCl)C(C)COC` (stereo unspecified), the outcome in [1], in [2], in test [3], in test [4], in test [5] and in test [6] was inactive. Moreover, the result in test [7], in test [8], in test [9] and in test [10] was inactive.
As for `CC(C)[C@H](C(=O)O[C@H](C#N)c1cccc(Oc2ccccc2)c1)c1ccc(Cl)cc1`, the result in test [1], in [2], in test [3], in [4], in test [5] and in test [6] was inactive. For the same molecule, the result in test [7], in test [8], in test [9] and in [10] was inactive.
In the case of `CCOC(=O)CC(SP(=O)(OC)OC)C(=O)OCC` (stereo unspecified), the outcome in [1], in [2], in [3], in test [4], in [5] and in test [6] was inactive. For the same molecule, the molecule was called inactive in test [7], in [8], in test [9] and in [10].

The values above are taken from PubChem BioAssay (EPA / NIEHS).
